Laboratory results reported in PubChem BioAssay (NCATS).
Inconclusive results are not listed. Calls of active or inactive are those of the source. The call rests on the fitted dose curve; in most records, active means well fitted curve in the direction sought with a large enough effect; inconclusive means small, poorly fitted or top-dose-only effect, or effect the other way, or another doubt; inactive means no such curve, though single readings can be large or run the other way.

Experiment: Cytotoxicity qHTS for assessment of Hepg2 cells membrane integrity screened against the NCATS CANVASS Library (AID 1347387)
Details: HepG2 LDH release (CytoTox-ONE) fluorescence, 5 h; series mostly up to 46.1 µM; cytotoxicity (LDH release): at the top concentration
From the text: Natural products and their derivatives continue to be wellsprings of nascent therapeutic potential. However, many laboratories have limited resources for biological evaluation, leaving their previously isolated or synthesized compounds largely or completely untested. To address this issue, the Canvass library of natural products was assembled (https://tripod.nih.gov/canvass), in collaboration with academic and industry researchers, for quantitative high-throughput screening (qHTS) across a diverse set of cell-based and biochemical assays. The pure (>85% purity by liquid chromatography/mass spectrometry [LC/MS]) Canvass library of 346 natural products were submitted by 45 academic laboratories and companies around the world. We collected pure natural products to circumvent deconvolution and structure elucidation due to time and resource limitations. The library was formatted into 1536-well plates and evaluated in 50 qHTS (in an 11-pnt concentration series) bioassays with broad scope of disease-relevant mechanisms. The resulting data set from 50 different assays was then systematically analyzed to identify overall trends and specific natural products with interesting biological activities. Reported herein are the results of each individual qHTS and their corresponding assay protocol. The membrane integrity assay is a fluorometric method for estimating the number of nonviable cells. The assay measures the release of lactate dehydrogenase (LDH) from cells with a damaged cellular membrane. The amount of fluorescence is proportional to the number of lysed cells. National Center for Advancing Translational Sciences (NCATS), Rockville, MD National Institute of Health (NIH), Bethesda, Maryland
Membrane Integrity-screen protocol: 1. In black solid-bottom 1536 well plates, 5 uL of HepG2 cell suspension was dispensed using the Multidrop Combi (Thermo Fisher Scientific) at a final concentration of 2000 cells / well (columns 2-48). 2. The assay plates were incubated overnight at 37C, 5% CO2 to allow the cells to acclimate and attach. 3. 23 nL of compounds (in DMSO), vehicle control (DMSO) or control compound were pin transferred into the assay plates using the Kalypsis pin tool (Wako USA) equipped with a 1536 well pin heads, resulting in final concentration of 0.59 nM - 46 uM. 4. The assay plates were further incubated for 5 hr at 37C, 5% CO2. 5. 5 uL of CytoTox-ONE Membrane Integrity Assay reagent was added to the plates using the BioRAPTR dispenser followed by a 10 min room temperature incubation. 6. The fluorescence signal was measured using the EnVision plate reader (PerkinElmer) using a 560 nm excitation and 590 nm emission filters.

Structure (SMILES) | cytotoxicity (LDH release)
CC(=O)c1c(C)cc2c(c1O)C(=O)c1c(O)cc(O)cc1C2=O | -0.845 (inactive)
C/C(=C\[C@H](C)C(=O)C[C@H](O)CC1CC(=O)NC(=O)C1)[C@@H]1OC(=O)CCCC/C=C/[C@@H](O)C[C@@H]1C | 1.27 (inactive)
C[n+]1cc2cc(C(N)=O)[nH]c3c(=N)c(Cl)c(N)c1c23 | -1.18 (inactive)
C=C[C@](Cl)(CBr)CCC=C(C)C | 1.94 (inactive)
CN1CCc2cc3c(c4c2C1(C)C(=O)c1cc(O)ccc1-4)OCO3 (stereo not given) | -1.34 (inactive)
C[C@]12CCC[C@](C)(C(=O)O)[C@@H]1CC[C@@]1(C)c3cocc3CC[C@H]21 | 1.74 (inactive)
C[C@@]12C[C@@H](C[C@@H]3C(=O)O[C@@H](c4ccoc4)[C@H](OC(=O)c4ccccc4)[C@@H]31)OC2=O | -1.43 (inactive)
C[C@H](c1cnc(N)[nH]1)c1ccc(O)c2[nH]cc(-c3cnc(-c4c[nH]c5ccccc45)c(=O)[nH]3)c12 | -1.64 (inactive)
CC(C)C[C@@H]1c2c(O)c(C=O)c(O)c(C=O)c2O[C@]2(C)C=C[C@@H](C(C)C)C[C@H]12 | -2.63 (inactive)
CC(C)=CCC[C@]12c3cc4c(cc3CC[C@@]1(C)[C@H](C)CC[C@@H]2O)[nH]c1ccccc14 | 1.29 (inactive)
C/C=C/[C@H]1[C@H]2C(=O)c3c(O)c(C)c(O)c(C)c3[C@]1(C(=O)O)C(=O)C=C2C | -0.823 (inactive)
O[C@H]1C=C2[C@H]3CN(Cc4cc5c(cc43)OCO5)[C@H]2C[C@@H]1O | -0.931 (inactive)
O=C1CC2OCC=C3CN4C5CC3C2[C@@H]2N1c1ccccc1[C@]52C[C@@H]4C1=C[C@H]2C3CC4N(CC[C@@]45c4ccccc4N(C1=O)[C@@H]25)C/C3=C/CO (stereo not given in full) | 5.66 (inactive)
COc1ccc([C@@H]2CC(=O)c3c(cc(O)c(C/C=C(\C)CCC=C(C)C)c3O)O2)cc1 | -0.251 [at 9.19 µM] (inactive)
COC12OC1(C13OC1(OC)C(=O)c1cc4cc(C)oc(=O)c4c(O)c1C3O)C(O)c1c(cc3cc(C)oc(=O)c3c1O)C2=O (stereo not given) | -0.72 (inactive)
C[C@@]12CCC[C@@](C)(C(=O)OP(=O)(O)OC[C@H]3O[C@@H](n4cnc5c(N)ncnc54)[C@H](O)[C@@H]3O)[C@H]1C[C@@H](O)[C@@]13C[C@@H](CC[C@@H]21)[C@](C)(O)C3 | -1.56 (inactive)
COc1cc2ccc(=O)oc2c(O)c1O[C@@H]1O[C@H](CO)[C@@H](O)[C@H](O)[C@H]1O | -0.415 [at 27.5 µM] (inactive)
CC[C@@H]1C[C@@]2(CC)OC(=O)[C@@]3(CC)[C@H](CC)[C@@H]1[C@@H]23 | 2.49 (inactive)
O=C(OC[C@H]1O[C@@H](OC(=O)c2cc(O)c(O)c(O)c2)[C@H](OC(=O)c2cc(O)c(O)c(O)c2)[C@@H](OC(=O)c2cc(O)c(O)c(O)c2)[C@@H]1OC(=O)c1cc(O)c(O)c(O)c1)c1cc(O)c(O)c(O)c1 | -1.39 (inactive)
CC(=O)O[C@H]1c2ccccc2-c2c3c(cc4c2[C@@H]1N(C(C)=O)CC4)OCO3 | -0.658 (inactive)

Structure (SMILES) | cytotoxicity (LDH release)
C/C(=C\[C@H](C)C(=O)C[C@H](O)CC1CC(=O)NC(=O)C1)[C@@H]1OC(=O)CCCC/C=C/C[C@@H](O)[C@@H]1C | -1.34 (inactive)
COc1cc2c(c(O)c1O)C(=O)c1c(coc1C)C2=O | 2.21 (inactive)
CC1=C[C@H]2[C@H]3C(=O)C(c4ccc(O)cc4)=C[C@@]3(c3ccc(O)cc3)[C@@H]1C(=O)[C@]2(C)O | 1.96 (inactive)
C/C(=C\CC[C@@H](C)[C@H]1CC[C@]2(C)C3=CCC4C(C)(C)[C@@H](O)C[C@@H](O)[C@]4(C)C3[C@H](O)C[C@@]12C)CO (stereo not given in full) | -0.11 (inactive)
C/C(=C\[C@H](C)C(=O)/C=C/CC1CC(=O)NC(=O)C1)[C@@H]1OC(=O)/C=C/CC/C=C/C[C@@H](O)[C@@H]1C | 1.19 (inactive)
CC(C)[C@]12CC[C@@]3(C)[C@H](C)CC[C@H](O)[C@@]3(CC1)c1cc3c(cc12)[nH]c1ccccc13 | 2.99 (inactive)
COC(=O)[C@]1([C@H]2CCC(=O)O2)CC(=O)c2c(O)cc(C)cc2O1 | 0.561 (inactive)
O=C1CC(c2ccc(O)cc2)Oc2cc(O)cc(O)c21 (stereo not given) | 1.36 (inactive)
C/C=C1/CN2C3CC1C1C=CC(=O)N4c5ccccc5[C@@]3(C[C@@H]2C2=C[C@H]3C5CC6N(CC[C@@]67c6ccccc6N(C2=O)[C@@H]37)C/C5=C/C)[C@H]14 (stereo not given in full) | 0.782 (inactive)
CC1(C)CC[C@]2(CO)CC[C@]3(C)C(=CCC4[C@@]5(C)CC[C@H](O)C(C)(C)C5CC[C@]43C)C2C1 (stereo not given in full) | -0.442 (inactive)
CCC(=O)CCCCC[C@@H]1NC(=O)[C@H]2CCCCN2C(=O)[C@H](C(C)C)NC(=O)[C@H](Cc2cn(OC)c3ccccc23)NC1=O | 0.277 (inactive)
CC[C@@H]1[C@H](C)[C@H](c2cc(OC)c(OC)cc2OC)[C@@H](C)[C@H](c2cc(OC)c(OC)cc2OC)[C@]12C=C(OC)C(=O)C=C2OC | 6.31 (inactive)
COC(=O)c1cccc2oc(-c3cccc4oc(-c5c(C)cccc5O)nc34)nc12 | -0.476 (inactive)
O=Cc1ccc2n1C[C@]1(C[C@H](O)[C@@H](CO)O1)OC2 | 1.19 (inactive)
C=C1CCC2C(C)(C(=O)O)CCC(CC/C(C)=C/C(=O)NC(CCC(N)=O)C(=O)O)[C@@]2(C)C1 (stereo not given in full) | 0.73 (inactive)
Cc1cc(O)cc2c1C(=O)c1c(O)cc(O)cc1C2=O | 0.607 (inactive)
C=C[C@]1(C)CC[C@@H]([C@H](C)C(=O)/C=C/C(C)(C)O)O1 | 2.43 (inactive)
C[C@@]1(CCC(=O)Nc2c(O)ccc(C(=O)O)c2O)C(=O)C=C[C@]23C[C@H]4C[C@H](O[C@@]4(C)C2)C31 (stereo not given in full) | 0.943 (inactive)
C[C@H](CCC(O)C(C)(O)CO)[C@@]1(O)CC[C@@]2(C)C3=C(CC[C@@]21C)[C@@]1(C)CCC(OC(=O)CCC(=O)O)C(C)(C)[C@@H]1CC3 (stereo not given in full) | 1.73 (inactive)
C/C=C/C1C=CC2CC(C)CC(C)C2C1C(=O)CC(=O)NC(CO)C/C=C/CCCCC (stereo not given) | -1.32 (inactive)
